The supplement of paper PMC10498489
In all, about 2,300 compounds went through this assay and about 330 (14%) showed activity. Only a sample is shown. A number with no mark means an inactive call.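 How the source made its calls: active = median modified Z-score above 1.96; inactive = 1.96 or below.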

tested on: HepG2 Srxn1-GFP reporter cells (+30 nM CDDO-Me); test: Srxn1-GFP intensity median modified Z-score relative to plate median; higher = stronger NRF2 / oxidative stress reporter activation, active = hit call of the paper; details: 10 µM; exposure time: 24h
Summary of the method: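 The modified Z-score of GFP intensity was computed per plate, and the median over replicates is reported. HepG2 Srxn1-GFP BAC reporter cells in three replicate plates were treated for 24 h with compound at 10 μM plus an NRF2 activator at 30 nM (≤0.1% DMSO). Per-cell cytoplasmic GFP came from confocal images, excluding those with under 100 cells, and scaling used 1.4826 × median absolute deviation.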

| SMILES | Srxn1-GFP intensity median modified Z-score |
| --- | --- |
| CC(=O)O[C@H]1CC[C@@]2(C)C(=CCC3C2CC[C@@]2(C)C3CC[C@@H]2C(C)CCCC(C)C)C1 (stereo partly specified) [euspeclibcmpd2217] | -0.115 |
| C=C1CC[C@H](O)C/C1=C/C=C1\CCCC2(C)C1CCC2C(C)CCCC(C)C (stereo partly specified) [euspeclibcmpd353] | 2.95 (active) |
| C=C1c2c(Cl)ccc(O)c2C(=O)C2C(=O)[C@]3(O)C(=O)C(C(N)=O)C(=O)C(N(C)C)[C@@H]3[C@@H](O)[C@H]12 (stereo partly specified) [euspeclibcmpd381] | 0.0643 |
| CC1(C)C2CC[C@@]3(C)C4=C(CC(=O)C3[C@@]2(C)CC[C@@H]1O[C@@H]1OC(C(=O)O)[C@@H](O[C@@H]2OC(C(=O)O)[C@@H](O)[C@H](O)[C@H]2O)[C@H](O)[C@H]1O)C1C[C@@](C)(C(=O)O)CC[C@]1(C)CC4 (stereo partly specified) [euspeclibcmpd1807] | -0.547 |
| O=C(O)c1cc(-c2ccccc2)nc2cc(Br)ccc12 | 1.37 |
| OC[C@@H](O)[C@@H](O)[C@H](O)[C@@H](O)CO [euspeclibcmpd2147] | -0.0321 |
| Cc1n[nH]c(=NS(=O)(=O)c2ccc(N)cc2)s1 [euspeclibcmpd277] | -0.64 |
| CC(=O)O[C@@H]1CC2C(C)(C)C(=O)CC[C@]2(C)C2CC[C@@]3(C)[C@H](c4ccoc4)OC(=O)C4OC43[C@@]21C (stereo partly specified) [euspeclibcmpd1587] | 32.1 (active) |
| O=C(c1ccccc1Nc1cccc(C(F)(F)F)c1)N1CCC1 | 1.38 |
| C[C@@H]1CC[C@H]2C(C)(C)C3CC12CC[C@@]3(C)O (stereo partly drawn) [euspeclibcmpd1468] | -0.304 |
| O=C1OC(CN2CCOCC2)CN1/N=C/c1ccc([N+](=O)[O-])o1 (stereo unspecified) [euspeclibcmpd1273] | 0.605 |
| CCOC(=O)C1=CC(OC(CC)CC)[C@H](NC(C)=O)[C@@H](N)C1 (stereo partly specified) [euspeclibcmpd2394] | -0.535 |
| CC1C(=O)O[C@H]2CC34[C@H]5CC(C(C)(C)C)C36C(=O)C(O)O[C@H]6OC4(C(=O)O5)[C@@]12O (stereo partly specified) [euspeclibcmpd2300] | -0.422 |
| CC(C=C/C=C(C)/C=C/C1=C(C)CCCC1(C)C)=CC(=O)O [euspeclibcmpd2414] | 3.46 (active) |
| CO[C@@H]1[C@@H](O[C@@H]2O[C@H](C)[C@@H](O[C@H]3C[C@@](C)(O)[C@H](O)[C@H](C)O3)[C@H](N(C)C)[C@H]2O)[C@@H](CC=O)C[C@@H](C)[C@@H](O[C@H]2CC[C@H](N(C)C)[C@@H](C)O2)/C=C/C=C/C[C@H](C)OC(=O)C[C@H]1O [euspeclibcmpd581] | 0.0936 |
| CO[C@H]1CC(O[C@@H]2/C(C)=C/C[C@@H]3C[C@@H](C[C@]4(CC[C@H](C)[C@@H](C5CCCCC5)O4)O3)OC(=O)C3=CC(C)C(=NO)C4OC/C(=C\C=C\[C@@H]2C)[C@@]34O)O[C@@H](C)C1O (stereo partly specified) [euspeclibcmpd601] | 8.72 (active) |
| COC(=O)C1=C(C)N=C(C)C(C(=O)OC(C)C)C1c1cccc2nonc12 (stereo not drawn) [euspeclibcmpd996] | -0.132 |
| NCCCC(N)CC(=O)NCC1NC(=O)C(CO)NC(=O)C(N)CNC(=O)C(C2CCN=C(N)N2)NC(=O)C(C=NC(N)=O)NC1=O (stereo unspecified) [euspeclibcmpd1312] | 0 |
| CCCCC(=O)O[C@]1(C(=O)CO)CCC2C3CC=C4CC(=O)CC[C@]4(C)C3[C@@H](O)C[C@@]21C (stereo partly drawn) [euspeclibcmpd786] | -0.698 |
| CCCCNc1ccc(C(=O)OCCOCCOCCOCCOCCOCCOCCOCCOCCOC)cc1 [euspeclibcmpd1214] | 5.26 (active) |
| CC(=O)Oc1cccc(C(=O)O)c1OC(C)=O [euspeclibcmpd1107] | 0 |
